High-throughput results from PubChem.
This is a sample that favours compounds with a hit; in the whole collection about 2.3% have one here.
Pf Dd2 growth: blocks growth of Plasmodium falciparum Dd2 parasites | P. falciparum Dd2 growth, SYBR Green, 72 h; stronger effect = lower value | activity change, % at 10 µM | 2.3% of 94,000 active; in the data active means activity change below about -80%
C diff growth: inhibitors of Clostridium difficile growth; AID 1259249; growth activity, negative = inhibition, % at 16 µg/mL (by protocol); 0.25% of 86,000 active; Clostridium difficile clinical isolate growth, OD600, 24 h; stronger effect = lower value;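 active means mean growth activity at or below -80% and every replicate also at or below -80%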;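 further: 0% = DMSO wells and -100% = levofloxacin 16 µg/mL wells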
* marks the source's active call; other numbers are inactive results; . = no result shown; ! = not confirmed by another sample.

SMILES	Pf Dd2 growth	C diff growth
COc1ccc2c3c(n(C)c2c1)[C@H](CO)N(C(=O)C1CCCC1)CC31CN(C(=O)CN(C)C)C1	25	.
CN1CCN(C(=O)C[C@@H]2CC[C@H]3[C@@H](COc4ccc(NC(=O)c5cscn5)cc4C(=O)N3C)O2)CC1	6	3
C[C@@H]1CCCCO[C@H](CN(C)S(=O)(=O)c2ccccc2)[C@H](C)CN([C@@H](C)CO)C(=O)c2cc(NS(=O)(=O)c3ccc(F)cc3)ccc2O1	-32	-11
Cc1noc(C)c1NC(=O)N(C)C[C@@H]1Oc2ccc(NC(=O)C3CCCCC3)cc2C(=O)N([C@H](C)CO)C[C@H]1C	15	-5
C[C@@H]1CCCCO[C@H](CN(C)Cc2ccc(Cl)c(Cl)c2)[C@@H](C)CN([C@@H](C)CO)C(=O)c2cc(NC(=O)c3ccccc3)ccc2O1	-90*	22
O=C(c1ccc(F)cc1)N1C[C@@H]2N[C@H](C1)C2c1ccc(-c2ccccc2F)cc1 (stereo partly drawn)	-32	71
C[C@@H]1CN([C@H](C)CO)C(=O)c2cccc(NC(=O)CCCCCC(=O)Nc3ccccc3N)c2O[C@H]1CN(C)Cc1ccncc1	-19	-3
C[C@@H]1CN([C@H](C)CO)C(=O)c2cc(NS(C)(=O)=O)ccc2O[C@@H](C)CCCCO[C@@H]1CN(C)Cc1ccc(Cl)c(Cl)c1	-88*	-1
COc1ccc(-c2ccccc2[C@H]2[C@@H](C#N)N(C(=O)NC3CCCC3)[C@H]2CO)cc1	-94*	4
CN1C(=O)c2cc(NS(C)(=O)=O)ccc2OC[C@H]2O[C@H](CC(=O)N3CCOCC3)CC[C@@H]21	.	-3
COc1ccc(NC(=O)Nc2ccc3c(c2)[C@@H]2C[C@H](CC(=O)N[C@@H](C)c4ccccc4)O[C@H](CO)[C@@H]2O3)cc1	-87*	13
C[C@H]1CN([C@@H](C)CO)C(=O)c2cccc(NC(=O)Nc3ccc4c(c3)OCO4)c2O[C@@H]1CN(C)Cc1ccc(Oc2ccccc2)cc1	-15	3
CCC(=O)Nc1ccc2c(c1)OC[C@@H](C)N(C(=O)CN(C)C)C[C@@H](C)[C@@H](OC)CN(C)C2=O	4	.
COc1cccc(S(=O)(=O)N2CC[C@H]3[C@@H](CO)N(C)c4ccc(C#Cc5ccc(F)cc5)cc4[C@H]32)c1	-34	-99*
C[C@H]1CN([C@@H](C)CO)C(=O)c2cccc(NS(=O)(=O)c3ccccc3)c2O[C@@H]1CN(C)Cc1ccc(C(=O)Nc2ccccc2N)cc1	-54	-2
COc1ccc(NC(=O)Nc2ccc3c(c2)C(=O)N([C@@H](C)CO)C[C@H](C)[C@@H](CN(C)CC2CCCCC2)OCCCC[C@H](C)O3)cc1	-86*	-4
N#Cc1cccc(-c2ccc(C3[C@@H]4CN(C(=O)Nc5ccccc5)C[C@H]3N4)cc2)c1 (stereo partly drawn)	-31	39
COc1ccc2c3c([nH]c2c1)[C@@H](CO)N(C(=O)Nc1ccccc1F)CC31CCN(C(C)=O)CC1	-12	3
C[C@@H]1CCCCO[C@@H](CN(C)C(=O)Nc2ccc(C(F)(F)F)cc2)[C@H](C)CN([C@@H](C)CO)C(=O)c2cc(NC(=O)Cc3ccccc3)ccc2O1	-46	3
Cc1cccc(S(=O)(=O)N(C)C[C@H]2OCc3ccccc3-c3c(n(C)c4ccccc34)C(=O)N([C@@H](C)CO)C[C@H]2C)c1	-85*	.
CNC(=O)C[C@H]1CC[C@@H]2[C@H](COC[C@H](O)CN2C(=O)Nc2ccc(Cl)c(Cl)c2)O1	-12	-7
COc1ccc(CN2C[C@@H](C)[C@H](OC)CN(C)C(=O)c3ccc(NC(=O)c4nc5ccccc5s4)cc3OC[C@@H]2C)cc1	-70	5
O=C(C[C@H]1CC[C@H]2[C@@H](COC[C@H](O)CN2C(=O)Nc2cc(Cl)cc(Cl)c2)O1)N1CCOCC1	.	-96*!
COc1ccccc1CNC(=O)C[C@H]1C[C@@H]2c3cc(NC(=O)NC4CCCC4)ccc3O[C@@H]2[C@@H](CO)O1	0	4
C[C@H]1CCCCO[C@@H](CN(C)CC2CCCCC2)[C@@H](C)CN([C@@H](C)CO)C(=O)c2cc(NC(=O)Nc3cccc4ccccc34)ccc2O1	-83*	0
CN(C)CC(=O)Nc1ccc2c(c1)[C@@H]1C[C@H](CC(=O)NCc3ccccc3)O[C@@H](CO)[C@@H]1O2	4	.
C[C@H](CO)N1C[C@H](C)[C@H](CN(C)C(=O)C2CC2)Oc2cc(C#Cc3ccncc3)ccc2S1(=O)=O	-56	.
CCCN(C)C[C@@H]1OCCCC[C@H](C)Oc2ccc(NC(=O)Nc3ccc(C(F)(F)F)cc3)cc2C(=O)N([C@@H](C)CO)C[C@@H]1C	-88*	-105*
CC(=O)N(C)C[C@H]1Oc2ncc(C#Cc3ccc(F)cc3)cc2C(=O)N([C@H](C)CO)C[C@H]1C	-13	4
